Source: PubChem BioAssay (NCATS)
Inconclusive results are not listed. Calls of active or inactive are those of the source. Calls follow the shape of the dose curve; as a rule, active = well fitted curve in the direction sought with a large enough effect; inconclusive = small, poorly fitted or top-dose-only effect, or another doubt; inactive = no such curve, though single readings can be large; an effect the other way counts as inactive or inconclusive.

Experiments:
[1] = Cell Viability - LYMP2-001 (AID 921);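 also: series mostly up to about 92 µM; 0% = DMSO only and full inhibition = tetraoctylammonium bromide control wells; nearly all actives have a fitted effect of over 70% in size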
Outline: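 CellTiter-Glo luminescence (intracellular ATP) after 24 hr compound exposure at 37 C, 2500 lymphoblastoid cells/well in complete medium. AC50 fitted with standard Hill equation; tetraoctylammonium bromide positive control.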

[2] = MultiTox-Fluor Cytotoxicity Assay - LYMP1-001 - Dead Cells (AID 946);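 also: 0% = DMSO and 100% = tetraoctylammonium bromide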
Outline: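 In this qHTS, 15 uM tetraoctylammonium bromide defined 100% and DMSO defined basal activity. Lymphoblastoid cells (LYMP1-001, 2500 per well) received compound for 16 hr at 37 C before a fluorogenic dead-cell substrate readout at 485/520 nm.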

[3] = MultiTox-Fluor Cytotoxicity Assay - LYMP1-001 - Live Cells (AID 947);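 also: 0% = DMSO only and full inhibition = tetraoctylammonium bromide control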
[4] = Cell Viability - LYMP1-002 - Assay at 16 hr (AID 948);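 also: 0% = DMSO alone and full effect = 92 µM tetraoctylammonium bromide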
Outline: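 LYMP1-002 human lymphoblastoid cells, 2500/well; 5 hr 37 C; cpd 16 hr 37 C; CellTiter-Glo 30 min RT; luminescence (ATP). Concentration-response, Hill-fit AC50. Pos ctrl tetraoctylammonium bromide.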

[5] = MultiTox-Fluor Cytotoxicity Assay - LYMP1-002 - Live Cells (AID 955);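 also: cells exposed to compound for 16 hours; % is scaled to controls: 0 for no effect and ±100 for the full control effect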
Outline: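 Human lymphoblastoid LYMP1-002 cells, 2500/well, treated 16 h at 37 C in complete medium. Live-cell protease activity via GF-AFC fluorescence (Ex/Em 405/510) after 60 min reagent incubation; AC50 from Hill fits.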

[6] = MultiTox-Fluor Cytotoxicity Assay - LYMP1-003 - Dead Cells (AID 961);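 also: 0% = DMSO and 100% = tetraoctylammonium bromide; nearly all actives have a fitted effect of over 70% in size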
Outline: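 Acute toxicity is scored as increased dead-cell protease activity in human lymphoblastoid LYMP1-003 cells after 16 h compound exposure in complete culture medium. Activity is normalized to DMSO basal and 15 uM tetraoctylammonium bromide as full response.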

[7] = MultiTox-Fluor Cytotoxicity Assay - LYMP1-003 - Live Cells (AID 962);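 also: cells exposed to compound for 16 hours at 37 °C; 0% = DMSO only and full loss = 92 µM tetraoctylammonium bromide; cytotoxic hits lower the live-cell protease signal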
Outline: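 LYMP1-003 lymphoblastoid cells, 2500/well in complete medium, treated 16 h at 37 C; live-cell protease cleavage of GF-AFC read by fluorescence (Ex/Em 405/510) after 60 min reagent; AC50 from Hill fits of concentration-response.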

[8] = Cell Viability - LYMP1-003 - Assay at 24 hr (AID 963);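 also: plate controls were DMSO only for no effect and tetraoctylammonium bromide positive control for full effect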
Outline: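 Human lymphoblastoid LYMP1-003 cells, 2500/well, treated 24 h at 37 C in complete medium. Viability read as intracellular ATP by CellTiter-Glo luminescence after 30 min at room temperature; AC50 from Hill-equation fits of qHTS concentration-response.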

[9] = Cell Viability - LYMP1-003 - Assay at 40 hr (AID 964); also: series mostly up to about 92 µM; % is scaled to controls: 0 for no effect and ±100 for the full control effect; nearly all actives have a fitted effect of over 60% in size
Outline: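 LYMP1-003 human lymphoblastoid cells, 2500/well, preincubated 5 h at 37 C, then treated with compound for 40 h at 37 C. Intracellular ATP read by CellTiter-Glo luminescence after 30 min at room temperature; AC50 from Hill-equation fits.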

[10] = Cell Viability - LYMP2-003 (AID 965);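 also: cells exposed to compounds for 24 h before reading; 0% = DMSO only and full effect = 92 µM tetraoctylammonium bromide; nearly all actives have a fitted effect of over 50% in size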
Outline: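 CellTiter-Glo luminescence (cellular ATP) after 24 h compound exposure at 37 C in complete medium; 2500 cells/well, 5 h settling beforehand. Concentration-response fitted to standard Hill equation for AC50. Tetraoctylammonium bromide served as positive control.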

[11] = Cell Viability - LYMP2-004 (AID 966);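 also: plate controls were DMSO only for no effect and tetraoctylammonium bromide control for full effect; nearly all actives have a fitted effect of over 65% in size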
Outline: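 Lymphoblastoid LYMP2-004 cells, 2500 per well, were preincubated for 5 hr and then treated with compound for 24 h at 37 C in complete medium. Viability was read as cellular ATP by CellTiter-Glo luminescence, and AC50 values were taken from Hill fits to concentration-response data.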

[12] = Cell Viability - LYMP2-005 (AID 967);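 also: series mostly up to about 92 µM; plate controls were DMSO only for no effect and 92 µM tetraoctylammonium bromide control for full effect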
Outline: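 Steps: seed 2500 LYMP2-005 cells/well, incubate 5 h at 37 C, add compound, incubate 24 h at 37 C, add CellTiter-Glo, wait 30 min at RT, read luminescence. Concentration-response data fitted to Hill equation for AC50.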

[13] = Cell Viability - LYMP2-009 (AID 968);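 also: series mostly up to about 92 µM; 0% = DMSO alone and the full-kill end = tetraoctylammonium bromide at 92 µM; nearly all actives have a fitted effect of over 55% in size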
[14] = Cell Viability - LYMP2-011 (AID 969);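 also: 0% = DMSO only and full inhibition = 92 µM tetraoctylammonium bromide; nearly all actives have a fitted effect of over 60% in size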
Outline: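 2500 cells/well in complete medium, compound-treated 24 h at 37 C. Viability read as intracellular ATP by CellTiter-Glo luminescence after 30 min at room temperature. AC50 from Hill fits of qHTS concentration-response data.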

[15] = Cell Viability - LYMP2-013 (AID 970);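 also: series mostly up to about 92 µM; 0% = DMSO only and full inhibition = tetraoctylammonium bromide control; nearly all actives have a fitted effect of over 55% in size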
Outline: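 Human lymphoblastoid LYMP2-013 cells, 2500/well, treated 24 h at 37 C in complete medium; viability as intracellular ATP by CellTiter-Glo luminescence after 30 min. AC50 from Hill fits of qHTS concentration-response.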

[16] = Cell Viability - LYMP2-015 (AID 971);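 also: 0% = DMSO only and full effect = 92 µM tetraoctylammonium bromide; nearly all actives have a fitted effect of over 55% in size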
Outline: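 LYMP2-015 human lymphoblastoid cells (2500/well) in complete medium, compound-treated 24 h at 37 C; viability read as cellular ATP by CellTiter-Glo luminescence after 30 min at room temperature. AC50 from Hill-equation fits of qHTS concentration-response data.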

[17] = Cell Viability - LYMP2-017 (AID 972); also: series mostly up to about 92 µM; % is scaled to controls: 0 for no effect and ±100 for the full control effect; nearly all actives have a fitted effect of over 55% in size
Outline: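 LYMP2-017 human lymphoblastoid cells (2500/well) settled 5 hr at 37 C, then exposed to compound 24 hr at 37 C in complete medium. Viability taken as intracellular ATP by CellTiter-Glo luminescence after 30 min at RT; AC50 from Hill fits.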

[18] = Cell Viability - LYMP2-019 (AID 973)
Outline: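 Human lymphoblastoid LYMP2-019 cells (2500/well) preincubated 5 h at 37 C, then treated 24 h at 37 C in complete medium. Viability by CellTiter-Glo ATP luminescence after 30 min at room temperature; AC50 from Hill fits.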

[19] = qHTS assay for cell viability of HEK293 cells (AID 743288); conditions: ATP luminescence (CellTiter-Glo), 18 h, hits give low values; also: % is scaled to controls: 0 for no effect and ±100 for the full control effect; nearly all actives have a fitted effect of over 50% in size
Outline: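 Environmental chemicals tested in qHTS format against parental HEK293 cells; 18 h treatment, 37 C; read-out ATP luminescence (CellTiter-Glo), 30 min RT development.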

[20] = qHTS assay for cell viability of the p53RE-bla HCT-116 cell line (AID 743292)
Outline: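 ATP-based luminescence, 16 h compound exposure at 37 C, p53RE-bla HCT-116 cells at 4,000/well.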

Measured: max response

CN(C)CCOC(c1ccccc1)c1ccccc1 (tested in a mixture with another compound)
inactive: [1] | [2] | [3] | [4] | [5] | [6] | [7] | [8] | [9] | [10] | [11] | [12] | [13] | [14] | [15] | [16] | [17] | [18] | [19] 3.64% | [20]
